Experimental data published in the supplement of paper PMC3334620.
Over roughly 33,000 sequences, “E-score (-0.5 to 0.5)” has its median near -0.01; the highest 2% begin near 0.26. The entries come from a sample that favours the highest values as a whole.

Target: Ste12 (UniProt P13574)
Assay: PBM E-score (8-mer binding enrichment) (E-score (-0.5 to 0.5)); higher = stronger / more preferred TF binding
Settings: protein concentration: 200 nM; construct: GST-DNA-binding domain
Experimental: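 Universal 'all 10-mer' protein binding microarrays (Agilent AMADID 015681) probed with GST-tagged S. cerevisiae TFs (full-length or DBD) made by in vitro transcription/translation (PURExpress), about 100-200 nM. Bound TF was detected with fluorescent anti-GST. Each ungapped 8-mer (which stands for itself and its reverse complement) is scored by the PBM enrichment score (E-score), a modified Wilcoxon-Mann-Whitney statistic from -0.5 to +0.5, computed with the Universal PBM Analysis Suite. Scale: above 0.35 generally sequence-specific binding.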

Sequence of UniProt P13574 (P13574 whole entry): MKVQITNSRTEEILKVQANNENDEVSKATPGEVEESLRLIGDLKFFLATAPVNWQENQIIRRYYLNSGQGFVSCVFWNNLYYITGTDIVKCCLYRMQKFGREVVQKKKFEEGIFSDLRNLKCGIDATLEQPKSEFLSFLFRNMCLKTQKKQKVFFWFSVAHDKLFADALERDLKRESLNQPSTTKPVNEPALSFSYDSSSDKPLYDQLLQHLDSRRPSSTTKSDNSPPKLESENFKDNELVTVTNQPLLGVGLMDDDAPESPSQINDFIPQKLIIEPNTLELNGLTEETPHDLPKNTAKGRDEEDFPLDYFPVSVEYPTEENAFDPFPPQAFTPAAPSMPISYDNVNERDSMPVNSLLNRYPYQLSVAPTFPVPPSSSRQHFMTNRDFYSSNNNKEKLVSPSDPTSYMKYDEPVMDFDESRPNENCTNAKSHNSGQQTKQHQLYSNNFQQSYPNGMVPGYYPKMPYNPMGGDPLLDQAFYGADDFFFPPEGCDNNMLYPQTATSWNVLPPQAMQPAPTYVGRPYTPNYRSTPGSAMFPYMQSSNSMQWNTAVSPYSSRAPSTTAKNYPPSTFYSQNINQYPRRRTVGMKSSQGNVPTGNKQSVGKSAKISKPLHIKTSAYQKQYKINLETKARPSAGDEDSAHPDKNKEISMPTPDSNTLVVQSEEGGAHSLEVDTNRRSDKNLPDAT

Sequence | PBM E-score
ATACCACG | 0.0272
CGTTTCAC | 0.453
TCTAACAA | 0.127
CGCGGCGA | 0.126
CATTTTAG | 0.267
CTAGATCA | -0.22
ACACTGTC | -0.0374
GGTGTTGA | -0.0828
GGTTTTGA | 0.111
ACAAATTA | 0.263
ATATTGCA | 0.104
AAACAATA | 0.274
GAGCATAA | 0.131
ACCCCACG | -0.159
ATATGAAC | 0.154
AAAAAAAA | 0.367
CAGCTCCC | -0.254
AGGGAGGC | -0.122
ACATCCCT | -0.0649
AAATATGA | 0.308
CACCTTCC | 0.0254
AGCAGGTG | -0.0318
GGGATAAC | -0.0162
CGTTTCTC | 0.0338
CAACTGTA | -0.0454
AAAACGCG | 0.285

Sequence | PBM E-score
CTCAAGGA | -0.181
AGGTGAAA | 0.235
ACAAAAAG | 0.125
GTCTAAAA | 0.135
GGAAAACC | 0.0776
GGCGCAAA | 0.218
AAAATGAC | 0.121
CTCCTGGA | -0.166
ACCAAAAC | 0.235
GCCTCTAC | -0.239
TGCTGAAA | 0.24
AAAAATTA | 0.326
AAAAGTTC | 0.0553
CCAAGAAA | 0.0914
CATAAAAG | 0.0283
CTTAAAAA | 0.22
GTGTGAGA | 0.0959
GTTAAAAC | 0.174
ATCGAGCC | -0.0583
TAAACACA | 0.175
CGCGTTTC | 0.234
CTTTGAGA | 0.114
CCTTTTAC | 0.178
GGACAGAA | 0.136
ACGCCCCA | 0.239
GAAACACC | 0.311

Sequence | PBM E-score
GCTCTACC | -0.167
GCACTCCA | -0.161
AGCAGTGA | -0.0211
TAACAATA | 0.239
CCTCTTGC | 0.0254
CGCCCTTA | -0.0507
AAACTAGT | 0.123
CGGGTTAC | 0.0422
AAAATGAG | 0.124
GTTTGAAA | 0.409
AAATTTAC | 0.197
TACTCCCA | 0.056
AATCGACA | 0.248
GTTTTTGA | 0.236
AATTGAGT | 0.195
TAACATGA | 0.098
TGAATGAA | 0.208
AGGAGCGC | -0.0491
CGAGGTAC | -0.0522
CTTTGACA | -0.0728
GCCAAATA | 0.101
AGCCATGG | -0.192
ATAAGCCC | -0.0186
AATTTTAG | 0.105
ACAAAAAA | 0.311
GCATTAAA | 0.111

Sequence | PBM E-score
GTTTGAGA | 0.311
ACTAAAAG | 0.1
GCCTATTA | 0.0234
AAAATTAA | 0.134
CCGGTTTA | -0.00824
CAACGCGG | -0.0344
CGGAAGAA | 0.0583
AAAGTACC | -0.0428
GTTCCGAA | 0.137
CACCACTC | -0.164
AACAGAAA | 0.311
ATAGCCTG | -0.0913
TGATACAA | 0.339
CGATGAAC | 0.124
GGTTGAAC | -0.0192
GAATGATC | 0.00293
AAAATTGT | 0.225
GTGTGAAC | 0.169
AAGGTGAG | 0.00195
GGAGTAGA | -0.0759
AAACATGA | 0.321
GGCCCCAA | -0.177
ACCGTTAC | -0.0206
CGTTTTTA | 0.165
TTGAAAAA | 0.323
ACTGCAAT | 0.109

Sequence | PBM E-score
AAACGCTA | 0.112
AGTGATGC | -0.099
GAGCGTGA | -0.0254
CGAAATAA | 0.131
AGTTTCAC | 0.338
ATTTTTAG | 0.175
ACAGACTG | 0.0359
GCACCAGC | -0.101
CATCAGAA | 0.0441
TCTTTTAA | 0.142
CTGTTTAA | 0.22
CTTCCCTC | -0.0689
CCAAAAAC | 0.216
GAAATTAA | 0.294
GTTTTTAA | 0.261
AAAAGTGG | 0.139
ATTTTCCC | 0.173
GGCAGCCC | -0.142
ACGAAACA | 0.327
GGACCCGA | -0.0164
CATTCATA | 0.296
CACTTTGA | -0.032
CTTCGAAA | 0.132
CACTGTTA | -0.0596
CTATGAAA | 0.211
ATTAATTC | 0.308

Sequence | PBM E-score
ACGTGAAT | 0.0319
AAAAACGG | 0.174
AGTGAGCG | -0.176
GGTGACAA | 0.0614
GGTGAACC | -0.00551
GTCGCGAA | -0.0274
ATTTATAC | 0.195
AGTAAAAA | 0.214
GACTGAAA | 0.241
CACATAAG | 0.044
CAAATGAA | 0.238
ATTTGCGG | 0.148
AATTAAAA | 0.308
AAGCGAGA | 0.108
GACCTCAC | -0.15
AAAATGGA | 0.237
AGGAGGGG | 0.285
AAATTTCA | 0.0583
GAAATAAC | 0.121
AAGAGATA | -0.0137
CCCGCGGC | 0.224
CACCATCG | -0.197
ATTGAGGG | -0.124
AGACCTAG | -0.0522
CCAGCTAC | -0.091
AGTCCCAC | -0.133

Sequence | PBM E-score
GTCTCAAA | 0.218
AGCAGTAG | -0.168
TTAATTAA | 0.245
GCGATTTA | 0.0399
AATGGCCT | -0.00519
GAACATAA | 0.148
CTAAAAAA | 0.278
GGTGAAAC | 0.463
AGAAACAG | 0.0492
AGATAAAA | 0.245
AGAAGACA | -0.132
CAAACTTC | 0.124
CCACAAGG | -0.107
AAAAATCA | 0.254
GCGACCCC | 0.0725
GGCCACCA | 0.0635
AGCAAACG | -0.0967
GTATGAGA | -0.0324
ATTCCCTG | 0.0875
AATTGCAT | 0.0393
CTTGAGGA | -0.147
AATACAAC | 0.157
AAGCGGTA | 0.0316
ACTAGAAC | -0.0111
AGGGTCTC | -0.153
CAACTGAA | 0.201

Sequence | PBM E-score
AAGTGCAA | -0.0141
CAAGTCTG | -0.0972
CAAATAAA | 0.1
CAGGCGGG | 0.0689
AGGTGATA | 0.0763
CTGAAACC | 0.47
CATTTCCC | 0.295
GATTATTA | 0.196
AGGGTGGC | -0.0324
GGGTTTAA | 0.215
ATCTATGC | -0.0236
CGTGCGTA | -0.0557
GAAACCAC | 0.164
AAACGATA | 0.279
AAACAACT | 0.174
TGCTTTAA | 0.199
TTTCAAAA | 0.343
ACAAAATC | 0.291
GCATCTAC | 0.0977
ATAAACTC | 0.125
CTTGTTAC | 0.129
TCACGGAA | 0.135
GCTGTGAA | -0.0834
ACGTCAAA | 0.0313
ACCTGTCG | 0.00512
CGAAACAA | 0.349

Sequence | PBM E-score
AAATATAA | 0.224
AAATTAGA | 0.283
AAACACTG | 0.248
GCCGCCCA | 0.0226
AAATAGAC | -0.0352
ACTGGGAA | 0.0846
CATTTCAC | 0.099
GGCAAGAA | 0.0412
GGGGTGAA | 0.0185
ATCGCGCG | 0.0537
ACGTTTTA | 0.295
CGTCGCTC | -0.115
AGCCATGC | -0.0768
CGCAGGCA | -0.062
AGGAAAAC | -0.0394
ACCTAATC | 0.0677
GTGTTTCA | 0.489
AAAACAAA | 0.293
AAAGTCCC | -0.0967
CTAGATTA | -0.0366
ACTTTGAT | 0.11
GTGTATTA | 0.25
TGTTGAAA | 0.311
AAACACCT | 0.104
CCAATCGA | 0.067
ATGAAAGA | 0.184

Sequence | PBM E-score
CCTCCCCA | 0.329
GCGTTACA | 0.139
CGCTGAAA | 0.251
CCAATCTC | 0.0596
CCGACACA | -0.0323
CTGTATCA | 0.207
AGGAGGGA | -0.0567
CTTTCGGA | 0.0344
AGGGGCGA | 0.165
GGCTTAGA | -0.0335
AACAAGTA | 0.00602
AAAACATA | 0.208
ACCCCGCC | 0.41
ATACATAT | 0.294
ACTGGGTG | -0.107
ACTTGAAA | 0.314
CTTTAATA | 0.209
GAGTTTGA | 0.0997
CCACTGGC | -0.0254
TTATGAAA | 0.431
AAGATTGC | -0.0392
AAAAAACG | 0.269
ACAAAATG | 0.0682
GCTAACAA | -0.046
TTTACAAA | 0.294
CTTTGTTC | 0.227

Sequence | PBM E-score
ACGCTGCG | -0.0283
TATGGGAA | 0.0435
CAAAAATG | 0.182
GAAACATA | 0.433
AGATGAAA | 0.39
AAACACTA | 0.273
AGAACTCA | 0.117
AACTCAAA | 0.266
ATGCGATG | 0.00552
CCCGTTGC | -0.145
CGGAAAAA | 0.343
CCTTTCCC | -0.0368
TAAAATAA | 0.269
CCAAACAA | 0.125
ATGAAAAT | 0.166
GCCCGCCC | 0.257
AAAACGCT | 0.0239
ATTAAAAA | 0.295
CATGATCA | 0.0535
CAACGAAA | 0.13
AGCTAGAA | -0.0198
AGGTTTTC | 0.241
AACAAAAT | 0.11
AGTTAAAA | 0.286
CTATTTTA | 0.232
ACGATGAA | 0.274

Sequence | PBM E-score
ATGTAACA | 0.288
CTGGCTAA | -0.0552
AACGAAAC | 0.314
ACCGTGAT | 0.0763
TAGTGAAA | 0.324
GACTACAA | -0.102
GAGTTGTA | -0.0493
GAATTCTA | 0.107
CTGTAAAA | 0.219
GTCTCTCA | -0.184
GATCTGAA | 0.0323
TCATTTCA | 0.242
GCATGAAC | -0.0143
AAAACGGA | 0.273
GCAAGCAC | -0.125
AACTATTC | 0.264
CACACCAG | 0.0883
ACCAACCT | 0.0089
TCACCAAA | 0.177
TCGTAAAA | 0.279
AAACGTGG | 0.0452
AAAACGGC | 0.225
AAACACTC | 0.288
ACGCTGAC | -0.194
ATATTAAC | 0.285
ATGTTACA | 0.297

Sequence | PBM E-score
AAAAGTGT | 0.0304
CGCTCTGA | 0.0576
ACTCCTAA | -0.0995
AAAAAGCA | 0.108
GACTATCA | -0.0567
CACTGAAA | 0.322
GAAATAAA | 0.282
AACTCAGC | 0.109
ATAAAACG | 0.37
ACCCTCAC | -0.029
ACTTTCAG | 0.0489
ATTAATAG | 0.283
GAATGAGC | -0.0246
TAATTAGA | 0.161
AGATGAAC | 0.098
CATTTAAA | 0.277
CCGGAACC | 0.0511
CCGATTTA | 0.199
CGTGATCA | -0.00817
AAAATTTT | 0.311
CTGAAAAA | 0.0763
AACTCTCC | -0.129
AGCAAACC | 0.194
ACTTTTAA | 0.164
GAATTGAA | 0.278
CTATGATA | -0.0247

Sequence | PBM E-score
CCGTTACA | 0.318
GATCAAGC | -0.0184
GCCTGAAC | -0.209
ACTAATAC | 0.131
AGACCGTA | -0.0932
GAGATTGA | 0.0793
AAAAAAGA | 0.182
GGATGAAA | 0.395
CAATCTTC | 0.144
AGTCAGTG | -0.0387
GTGGAGGA | -0.0464
ACAGCTCG | -0.157
ATTAAATC | 0.248
AGTTTTGG | 0.104
GCTAGACA | -0.118
CTATAAAA | 0.235
GAGTTTCA | 0.407
